Experimental data from PubChem BioAssay AID623868 (Vanderbilt High Throughput Screening Facility, 2012).
About 760 (36%) of roughly 2,100 compounds were called active. Not all results are given here. Values without a mark were called inactive.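 How the source made its calls: active means thallium-flux fluorescence traces judged by eye to show enhanced or reduced glutamate response, manual score 1 or -1, so both directions (some results past the limit were not filed as active); inactive means the rest, including fluorescent or raised-baseline compounds.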

Experiment: thallium influx changes without GIRK channels – cell-based, HEK-293 rmGlu8, no GIRK, thallium flux, counter-screen for GIRK activator project, confirmation (AID 623868);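 further: extra codes mark interference with 3 for fluorescent and 4 for baseline rise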
Conditions: thallium flux fluorescence, at 10 µM, actives lie on both sides, codes: 1 enhancer, -1 blocker, 0 none, thallium stimulus containing EC20 glutamate

SMILES | manual score
O=C(COc1ccccc1)NC(=S)Nc1ccc2c3c(cccc13)CC2 | 1 (active)
O=C(COc1ccc(Cl)cc1Cl)NNC(=S)Nc1ccc(F)cc1 | 1 (active)
Cc1ccc(N2CC(C(=O)Oc3cccc(N4C(=O)CCC4=O)c3)CC2=O)cc1 (configuration not stated) | 0
Cc1ccc2cccc(NC(=S)NC(=O)c3ccnn3C)c2n1 | 0
CC1CCCCN1CCCn1c(=S)[nH]c2ccccc2c1=O (configuration not stated) | 0
COCC(C)OC(=O)c1c(N)n(CC(C)C)c2nc3ccccc3nc12 (configuration not stated) | 0
N#Cc1c(N)nc(SCc2ccccc2)c(C#N)c1-c1ccco1 | 0
Cc1ccc(OCC(=O)NNC(=O)C(C)Sc2ncnc3sc(C)c(C)c23)cc1 (configuration not stated) | 1 (active)
CC(C)OCCCNC(=O)c1cccc(NC(=O)c2ccccc2)c1 | 0
CCCCCCn1cnc2c(c1=O)c1nc3ccccc3nc1n2/N=C/c1ccco1 | 0
CC(=O)/C(=N\Nc1ccc(Cl)cc1Cl)Sc1cccc2cccnc12 | 1 (active)
COc1ccccc1C(=O)NNC(=S)NC(=O)c1sc2ccccc2c1Cl | 1 (active)
COC(=O)c1sccc1NC(=O)CSc1ccccc1NS(=O)(=O)c1ccccc1Cl | 1 (active)
COc1ccc(/C=N\NC(=S)SCN2C(=O)C3CCC(C)(C2=O)C3(C)C)cc1 (configuration not stated) | 1 (active)
COCCNC(=O)CN1C(=O)CSc2ncccc21 | 0
Cc1ccc(-c2nnc(SCC(=O)Nc3cccc(C(=O)N4CCOCC4)c3)n2C)cc1 | 0
O=C(COc1ccccc1)NC(=S)Nc1cccc([N+](=O)[O-])c1 | 1 (active)
O=C(Nc1ccccc1C(=O)N/N=C/c1ccco1)c1ccccc1 | 1 (active)
Cc1ccc(C)c(C(=O)c2c(C)nc3sccn23)c1 | 0
CCOC(=O)N/N=C/c1c(C)nn(-c2ccccc2Cl)c1Cl | 0
CC1CSc2ccccc2NC1=S (configuration not stated) | 0
O=C(Nc1ccc2c(c1)OCCO2)NC12CC3CC(CC(C3)C1)C2 | 0
Cc1cc(C=C2C(=O)c3ccccc3C2=O)c(C)n1-c1ccccc1 | 3
COC(=O)c1cc(=O)n(CCc2ccc(OC)cc2)c(=Nc2ccc(F)c(Cl)c2)s1 | 0
Nc1nnc(C(=O)c2ccccc2N)s1 | 0
COc1ccc(C2C(C(N)=O)=C(C)Nc3nc(-c4cccc(Cl)c4)nn32)cc1OC (configuration not stated) | 0

SMILES | manual score
O=C(Nc1nnc(-c2ccc(Cl)cc2)o1)c1ccccc1Br | 1 (active)
Cn1c2ccccc2c2cc(C(=O)NNS(=O)(=O)c3ccc(F)cc3)sc21 | 0.5
CCCCCCCC1CC(CSc2ncn[nH]2)OC1=O (configuration not stated) | 0
C#CCSc1nnc(-c2cccc3ccccc23)o1 | 0
Cc1ccc2nc(-c3ccc(O)cc3)c(Nc3ccc4c(c3)OCCO4)n2c1 | -1 (active)
Cc1cccc(NC(=S)NNC(=O)c2csc(C(C)C)c2)c1 | 1 (active)
CCCSc1nnc(Nc2ccccc2C)s1 | 0
Cc1ccc(CN2C3=NCCCN3c3ccccc32)cc1 | 0
CCOc1ccc2nc(/N=C/c3c(C)[nH]n(-c4ccccc4)c3=O)sc2c1 | 1 (active)
Cc1ccc(NC(=S)NCc2ccccc2)cc1[N+](=O)[O-] | 0
Cc1cccn2c(=O)c(/C=N/O)c(N3CCCC3)nc12 | 0
CN=C1S/C(=C\c2cc(C)n(-c3ccccc3F)c2C)C(=O)N1C | 0
COc1ccc(Cn2nnnc2C(c2ccccc2Cl)N2CCN(C3CCCC3)CC2)cc1 (configuration not stated) | 0
COc1ccc(OC)c(C(=O)c2coc3ccc(O)c(CN4CCOCC4)c23)c1 | 0
CN(C)CCCOc1ccc(C(C)(C)c2ccccc2)cc1 | 0
Cc1ccc(NC(=O)CSc2nccn2C)cc1S(=O)(=O)N1CCOCC1 | 0
CCOC(=O)CN(C(=O)CSc1nnc(Cc2ccccc2)n1-c1ccc(C)cc1)c1ccccc1 | 0
Fc1cc(Br)ccc1NC(=S)NCCc1ccccc1 | 0
O=C(CSCc1ccccc1)N=Nc1c(O)[nH]c2ccccc12 | 1 (active)
Cc1nnc(NC(=O)c2ccco2)s1 | 0
CCC1(C)CC(c2csc(N)n2)CCO1 (configuration not stated) | 0
CC(C)(C)NC(=O)C(c1ccncc1)N(C(=O)c1csnn1)c1ccccc1 (configuration not stated) | 0
O=C(C[n+]1cc(-c2ccccc2)n2c1CCC2)OCc1ccccc1 | 0
CC1=C(C)C(c2ccccc2)NC(=S)N1 (configuration not stated) | 0
CCN(C(=O)c1cc(Cl)ccc1OC)C1CCCCC1 | 0
CCOC(=O)c1cccc(NC(=O)CSc2nnc(-c3cccnc3)n2C)c1 | -1 (active)

SMILES | manual score
CCC(=O)Oc1oc(-c2ccccc2)nc1C=Nc1ccccc1OC | -1 (active)
CCCCOc1ccc(C(=O)OC2CC(C)N(C)CC2C)cc1 (configuration not stated) | 0
CN(C)c1nc2ccccc2c(N)c1-c1ccccc1 | 0
O=c1c2c(nc3c(-c4cccc(Br)c4)c[nH]n13)CCCC2 | 0
CCOC(=O)c1c(NC(=S)NCCc2ccccc2)sc2c1CC(C(C)C)OC2 (configuration not stated) | 0
CN(C)S(=O)(=O)c1ccc(C(=O)Nc2nnc(-c3ccc4c(c3)CCCC4)o2)cc1 | 0
O=C(NC(=S)Nc1ccc2c(c1)OCO2)c1ccccc1 | 1 (active)
CC1CCN(C(=S)NC(=O)c2ccccc2)CC1 | 0.5
CCOC(=O)CSC1=C(C#N)C(=O)NC(c2ccc(OC)c(OC)c2)S1 (configuration not stated) | 0
Fc1ccccc1NC(=S)NN(Cc1ccccc1)c1ccccc1 | 0
CSc1ccccc1NC(=O)Nc1ccc(Cl)cc1 | 0
CC(/C=N/n1c(COc2ccccc2)n[nH]c1=S)=C\c1ccccc1 | 0
CCCSc1nc2sc3c(c2c(=O)[nH]1)CCN(Cc1ccccc1)C3 | 3
CCOC(=O)c1c(NC(=O)CSc2nnc(Cc3csc(N)n3)n2C)sc(C)c1C | -1 (active)
Fc1cccc2sc(Nc3nnc(-c4ccco4)o3)nc12 | 1 (active)
CCN(CC)c1ccc2cc(-c3nc4ccccc4[nH]3)c(=O)oc2c1 | 3
CCc1ccc(/C=C/C(=O)c2cc(Br)ccc(=O)c2O)cc1 | 1 (active)
CCOc1ccccc1N1CCN(C(=O)c2cc3c(s2)CCC3)CC1 | -1 (active)
COc1ccc(CC(=O)Nc2cc(=O)n(C)c(=O)n2C)cc1 | 0
CCOC(=O)Cn1c(=N)n(CCOc2cccc(C)c2)c2ccccc21 | 0
CCSc1nnc(NC(=O)c2nn(C(C)C)c(=O)c3ccccc23)s1 | -0.5
CC1CCCC(NC(=S)NC(=O)c2cncc(Br)c2)C1C (configuration not stated) | 1 (active)
Oc1[nH]c2ccccc2c1N=NC(=S)NCCc1ccccc1 | 1 (active)
CCC1CCCCN1C(=S)NC(=O)c1ccc([N+](=O)[O-])cc1 (configuration not stated) | 1 (active)
COc1cccc(-c2nnc(Nc3nc4c(F)cccc4s3)o2)c1 | 1 (active)
CCOC(=O)CC1=C(C(=O)OCC)C(c2cccs2)C(C#N)=C(N)O1 (configuration not stated) | -0.5

SMILES | manual score
COc1cc(NC(=O)C(=O)NNC(=O)C2CCCCC2)c(OC)cc1Cl | 1 (active)
C=COCCNC(=O)Nc1ccc(Cl)c(Cl)c1 | 0
CC(C)C(=O)Nc1cccc(NC(=O)c2cc3ccccc3o2)c1 | 0
CCc1ccc2c(c1)c(N=NC1=NC(=O)CS1)c(O)n2C | 1 (active)
Cn1c(NCc2cccc(Br)c2)nc2ccccc21 | 0
COc1ccccc1N(C)S(=O)(=O)c1ccc(C(=O)N(CC(N)=O)C(C)C)cc1 | 0
CC(/C=N/n1c(-c2ccccc2)n[nH]c1=S)=C\c1ccco1 | 1 (active)
CCOC(=O)C(C)Sc1nc2c(cnn2-c2ccc(C)cc2)c(=O)[nH]1 (configuration not stated) | 0
CCOc1ccccc1C(=O)N1c2ccccc2Sc2ccccc21 | 0
Cc1ccc(-c2cn(-c3ccccc3)c(SCC(=O)NC3CCS(=O)(=O)C3)n2)cc1C (configuration not stated) | 1 (active)
O=C(NC(=S)N1CCN(c2ccc(Cl)cc2[N+](=O)[O-])CC1)c1cccs1 | 1 (active)
CC(C)CC(=O)NC(=S)N(Cc1ccccc1)Cc1ccccc1 | 1 (active)
COc1ccc2c(c1)Sc1ccccc1N2CCN(C)C | 0
Cc1ccc2cccc(NC(=S)NC(=O)c3ccn(C)n3)c2n1 | 0
Cc1ccc(C(=O)N/N=C/C2=Cc3ccccc3OC2C)cc1 (configuration not stated) | 1 (active)
CC(C)(C)c1nn(-c2ccccc2)c2[nH]c(=O)c(CNCc3ccc4c(c3)OCO4)cc12 | -1 (active)
FC(F)(F)c1cccc(NC(=S)NC2CCCC2)c1 | 0
CS(=O)(=O)c1ccc2nc(NC(=O)C3C4C=CC(C4)C3C(=O)O)sc2c1 (configuration not stated) | 0
O=C(/C=C/c1ccccc1)C1C(=O)c2ccccc2C1=O | 1 (active)
CC1(C)Cc2ccccc2C(/C(=N\Nc2cccc(Cl)c2)C(N)=O)=N1 | 0
Cc1cc(NC(=O)CSc2nc(C3CC3)nc3sc(C)c(C)c23)no1 | 1 (active)
CCC(C)NC(=O)CN1C(=O)CC(C)(C)S(=O)(=O)c2ccccc21 (configuration not stated) | 0
O=c1c2ccccc2nc(SCc2cn3ccsc3n2)n1-c1ccc(F)cc1 | -1 (active)
CCOC(=O)C(C)Oc1ccc2c(CC)cc(=O)oc2c1C (configuration not stated) | -0.5
